# Laboratory results from PubChem BioAssay (NCATS).
# Results filed as inconclusive are left out. Activity calls are given as the source filed them. Unless noted, calls follow the shape of the dose curve; as a rule, active = well fitted curve in the direction sought with a large enough effect; inconclusive = small, poorly fitted or top-dose-only effect, or another doubt; inactive = no such curve, though single readings can be large; an effect the other way counts as inactive or inconclusive.
# Biological target: Rap guanine nucleotide exchange factor 3 (Homo sapiens) (UniProt O95398)
# Sequence (O95398 whole entry, looked up): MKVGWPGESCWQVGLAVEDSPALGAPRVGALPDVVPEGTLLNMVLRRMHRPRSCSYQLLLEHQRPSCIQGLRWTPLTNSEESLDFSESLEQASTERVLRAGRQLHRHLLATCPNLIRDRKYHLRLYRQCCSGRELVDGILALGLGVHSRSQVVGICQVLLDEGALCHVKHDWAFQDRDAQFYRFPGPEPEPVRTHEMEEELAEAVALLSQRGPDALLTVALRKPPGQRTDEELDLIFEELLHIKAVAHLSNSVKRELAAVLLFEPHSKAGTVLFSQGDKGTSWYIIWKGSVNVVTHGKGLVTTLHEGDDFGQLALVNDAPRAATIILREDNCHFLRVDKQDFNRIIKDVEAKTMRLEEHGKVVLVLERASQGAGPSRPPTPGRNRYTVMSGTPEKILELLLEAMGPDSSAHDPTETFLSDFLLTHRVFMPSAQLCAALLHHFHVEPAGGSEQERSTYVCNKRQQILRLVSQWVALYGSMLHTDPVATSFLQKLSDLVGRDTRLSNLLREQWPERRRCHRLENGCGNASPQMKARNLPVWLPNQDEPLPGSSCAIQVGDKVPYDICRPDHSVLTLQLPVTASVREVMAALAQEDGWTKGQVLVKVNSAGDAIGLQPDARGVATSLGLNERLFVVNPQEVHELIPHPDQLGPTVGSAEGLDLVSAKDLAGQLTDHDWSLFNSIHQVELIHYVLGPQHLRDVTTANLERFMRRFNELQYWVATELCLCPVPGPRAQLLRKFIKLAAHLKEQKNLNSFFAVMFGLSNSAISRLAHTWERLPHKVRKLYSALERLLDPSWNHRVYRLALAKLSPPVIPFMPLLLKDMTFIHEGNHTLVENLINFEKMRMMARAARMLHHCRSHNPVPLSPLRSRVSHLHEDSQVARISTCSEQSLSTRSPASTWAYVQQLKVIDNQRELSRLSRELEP
# Experiment: Confirmatory qHTS for agonist of cAMP-regulated guanine nucleotide exchange factor 3 (EPAC1) (AID 1645881);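 also: EPAC1 catalysed release of BODIPY-GDP from Rap1B seen as fluorescence loss; 100% = effect of cAMP agonist control; nearly all actives have a fitted effect of over 75% in size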
# Conditions: EPAC1 Rap1B BODIPY-GDP exchange fluorescence; series mostly up to 154 µM
row,SMILES,Potency
1,CCCC(=O)NCCc1c2n(c3ccc(OC)cc13)CCCc1ccccc1-2,inactive
2,CC(=O)N[C@@H](Cc1c[nH]c2ccccc12)C(=O)OCc1cc(C(F)(F)F)cc(C(F)(F)F)c1,inactive
3,C[C@H](NC(=O)/C(C#N)=C/c1ccc(O)c(O)c1)c1ccccc1,inactive
4,C[C@@]1(C2CCCC2)Cc2cc(OCC(=O)O)c(Cl)c(Cl)c2C1=O,inactive

# Biological target: Rap guanine nucleotide exchange factor 4 (Homo sapiens) (UniProt Q8WZA2)
# Sequence (Q8WZA2 whole entry, looked up): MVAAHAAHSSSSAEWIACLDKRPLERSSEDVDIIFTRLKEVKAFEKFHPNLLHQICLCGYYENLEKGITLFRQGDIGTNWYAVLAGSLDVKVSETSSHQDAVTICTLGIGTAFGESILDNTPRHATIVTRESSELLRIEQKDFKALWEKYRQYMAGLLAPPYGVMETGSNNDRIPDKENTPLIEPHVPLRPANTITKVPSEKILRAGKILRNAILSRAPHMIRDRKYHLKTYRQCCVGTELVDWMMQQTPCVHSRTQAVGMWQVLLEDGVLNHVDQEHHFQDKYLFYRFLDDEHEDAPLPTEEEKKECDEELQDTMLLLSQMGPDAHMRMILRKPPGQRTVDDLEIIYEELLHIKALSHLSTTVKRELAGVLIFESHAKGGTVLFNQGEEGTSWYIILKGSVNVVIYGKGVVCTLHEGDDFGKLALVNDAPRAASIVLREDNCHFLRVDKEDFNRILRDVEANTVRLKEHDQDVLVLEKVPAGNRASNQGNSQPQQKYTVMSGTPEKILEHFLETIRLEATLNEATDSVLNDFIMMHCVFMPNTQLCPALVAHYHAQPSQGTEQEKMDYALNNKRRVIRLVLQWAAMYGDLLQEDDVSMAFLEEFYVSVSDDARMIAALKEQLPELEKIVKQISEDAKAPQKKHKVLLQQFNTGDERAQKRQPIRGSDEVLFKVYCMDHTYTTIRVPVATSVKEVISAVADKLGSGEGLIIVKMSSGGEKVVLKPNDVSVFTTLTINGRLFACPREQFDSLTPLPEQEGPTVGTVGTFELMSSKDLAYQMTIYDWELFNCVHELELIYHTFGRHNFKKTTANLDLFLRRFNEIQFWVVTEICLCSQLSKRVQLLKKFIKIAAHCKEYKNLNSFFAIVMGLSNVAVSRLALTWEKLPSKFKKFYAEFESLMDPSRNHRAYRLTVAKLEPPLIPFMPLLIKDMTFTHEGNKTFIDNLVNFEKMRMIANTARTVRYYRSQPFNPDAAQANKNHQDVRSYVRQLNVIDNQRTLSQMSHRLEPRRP
# Experiment: Confirmatory qHTS for agonist of cAMP-regulated guanine nucleotide exchange factor 4 (EPAC2) (AID 1645884);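 also: nucleotide exchange releases bodipy-GDP from Rap1 and this lowers its fluorescence; % is scaled to controls: 0 for no effect and ±100 for the full control effect; nearly all actives have a fitted effect of over 65% in size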
# Conditions: EPAC2 GEF activity, Rap1B-BODIPY-GDP fluorescence; series mostly up to 154 µM
row,SMILES,Potency
1,CCCC(=O)NCCc1c2n(c3ccc(OC)cc13)CCCc1ccccc1-2,inactive
2,CC(=O)N[C@@H](Cc1c[nH]c2ccccc12)C(=O)OCc1cc(C(F)(F)F)cc(C(F)(F)F)c1,inactive
3,C[C@H](NC(=O)/C(C#N)=C/c1ccc(O)c(O)c1)c1ccccc1,inactive
4,C[C@@]1(C2CCCC2)Cc2cc(OCC(=O)O)c(Cl)c(Cl)c2C1=O,inactive

# Biological target: Rap guanine nucleotide exchange factor 4 (Homo sapiens) (UniProt Q8WZA2)
# Experiment: Confirmatory qHTS for antagonist of cAMP-regulated guanine nucleotide exchange factor 4 (EPAC2) (AID 1645885); also: nearly all actives have a fitted effect of over 25% in size; also: potency is read from the fitted curve at half-maximal effect; as to activity change, negative = inhibition: % is scaled to controls: 0 for no effect and ±100 for the full control effect
# Conditions: EPAC2 Rap1B-BODIPY-GDP exchange fluorescence, biochemical; series mostly up to 114 µM
row,SMILES,Potency
1,CCCC(=O)NCCc1c2n(c3ccc(OC)cc13)CCCc1ccccc1-2,7.84 µM (active)
2,CC(=O)N[C@@H](Cc1c[nH]c2ccccc12)C(=O)OCc1cc(C(F)(F)F)cc(C(F)(F)F)c1,35 µM (active)
3,C[C@H](NC(=O)/C(C#N)=C/c1ccc(O)c(O)c1)c1ccccc1,inactive
4,C[C@@]1(C2CCCC2)Cc2cc(OCC(=O)O)c(Cl)c(Cl)c2C1=O,17.5 µM (active)

# Biological target: Catechol O-methyltransferase (Homo sapiens) (UniProt P21964)
# Sequence (P21964 whole entry, looked up): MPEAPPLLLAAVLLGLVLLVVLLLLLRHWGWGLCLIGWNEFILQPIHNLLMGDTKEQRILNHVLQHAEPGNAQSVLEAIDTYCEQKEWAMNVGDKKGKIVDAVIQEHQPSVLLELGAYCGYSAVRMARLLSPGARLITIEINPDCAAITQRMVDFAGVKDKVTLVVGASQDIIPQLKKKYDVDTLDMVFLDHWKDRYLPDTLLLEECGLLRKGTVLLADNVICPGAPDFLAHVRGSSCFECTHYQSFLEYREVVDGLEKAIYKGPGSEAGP
# Experiment: Confirmatory Screen for Target Class Profiling of Small Molecule Inhibitors of Methyltransferases (AID 1745852; calls by dose curve; also: potency is read from the fitted curve at half-maximal effect; as to activity change, negative = inhibition: % is scaled to controls: 0 for no effect and ±100 for the full control effect)
# Conditions: MTase-Glo luminescence, SAH detection, recombinant enzyme; measured here: COMT max response; stronger effect = lower value
row,SMILES,activity [%]
1,Brc1c(Br)c(Br)c2[nH]cnc2c1Br,-26.1
2,CN1Cc2sccc2C(c2ccc(O)c(O)c2)C1 (configuration not stated),138
3,C[C@H](NC(=O)/C(C#N)=C/c1ccc(O)c(O)c1)c1ccccc1,72.5
4,Fc1ccc(CN(C2=NCCN2)c2c(Cl)cccc2Cl)cc1,-2.41
5,C[C@@]1(C2CCCC2)Cc2cc(OCC(=O)O)c(Cl)c(Cl)c2C1=O,5.42

# Biological target: Guanidinoacetate N-methyltransferase (Homo sapiens) (UniProt Q14353)
# Experiment: as above
# Conditions: MTase-Glo luminescence, SAH detection, recombinant enzyme; activity change, negative = inhibition: at 57.3 µM (top of the series)
SMILES,Potency,"activity change, negative = inhibition [%]"
Brc1c(Br)c(Br)c2[nH]cnc2c1Br,27.3 µM (active),–
CN1Cc2sccc2C(c2ccc(O)c(O)c2)C1 (configuration not stated),–,1.26
C[C@H](NC(=O)/C(C#N)=C/c1ccc(O)c(O)c1)c1ccccc1,–,2.74
Fc1ccc(CN(C2=NCCN2)c2c(Cl)cccc2Cl)cc1,–,6.96
C[C@@]1(C2CCCC2)Cc2cc(OCC(=O)O)c(Cl)c(Cl)c2C1=O,–,7.12

# Biological target: Nicotinamide N-methyltransferase (Homo sapiens) (UniProt P40261)
# Sequence (P40261 whole entry, looked up): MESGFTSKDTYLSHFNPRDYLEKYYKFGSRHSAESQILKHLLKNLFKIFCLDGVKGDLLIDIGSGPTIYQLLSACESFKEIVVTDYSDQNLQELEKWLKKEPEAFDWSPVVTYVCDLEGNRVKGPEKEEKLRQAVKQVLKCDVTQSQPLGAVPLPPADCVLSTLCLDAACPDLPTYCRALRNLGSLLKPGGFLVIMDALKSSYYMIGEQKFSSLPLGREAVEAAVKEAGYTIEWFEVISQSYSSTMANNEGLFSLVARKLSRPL
# Experiment: as above
# Conditions: MTase-Glo luminescence, SAH detection, recombinant enzyme; measured here: NNMT max response; stronger effect = lower value
row,SMILES,activity [%]
1,Brc1c(Br)c(Br)c2[nH]cnc2c1Br,-40.5
2,CN1Cc2sccc2C(c2ccc(O)c(O)c2)C1 (configuration not stated),-9.55
3,C[C@H](NC(=O)/C(C#N)=C/c1ccc(O)c(O)c1)c1ccccc1,-55.4
4,Fc1ccc(CN(C2=NCCN2)c2c(Cl)cccc2Cl)cc1,-23.8
5,C[C@@]1(C2CCCC2)Cc2cc(OCC(=O)O)c(Cl)c(Cl)c2C1=O,-45.2

# Biological target: Phenylethanolamine N-methyltransferase (Homo sapiens) (UniProt P11086)
# Sequence (P11086 whole entry, looked up): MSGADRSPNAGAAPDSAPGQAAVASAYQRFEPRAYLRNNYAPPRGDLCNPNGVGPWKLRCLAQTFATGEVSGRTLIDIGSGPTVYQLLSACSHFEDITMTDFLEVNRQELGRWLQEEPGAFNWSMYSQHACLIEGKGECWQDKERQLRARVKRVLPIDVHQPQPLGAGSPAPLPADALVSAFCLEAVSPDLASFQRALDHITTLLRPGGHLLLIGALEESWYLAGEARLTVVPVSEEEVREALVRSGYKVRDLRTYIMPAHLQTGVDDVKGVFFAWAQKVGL
# Experiment: as above
# Conditions: MTase-Glo luminescence, SAH detection, recombinant enzyme; measured here: PNMT max response; stronger effect = lower value
row,SMILES,activity [%]
1,Brc1c(Br)c(Br)c2[nH]cnc2c1Br,-39.7
2,CN1Cc2sccc2C(c2ccc(O)c(O)c2)C1 (configuration not stated),2.33
3,C[C@H](NC(=O)/C(C#N)=C/c1ccc(O)c(O)c1)c1ccccc1,-2.26
4,Fc1ccc(CN(C2=NCCN2)c2c(Cl)cccc2Cl)cc1,-2.64
5,C[C@@]1(C2CCCC2)Cc2cc(OCC(=O)O)c(Cl)c(Cl)c2C1=O,5.32
